In PubChem BioAssay one finds composite z-score and z-score data, which are given here for six compounds.

Assay [1] is described as follows: small molecules captured by biotinylated probe aFSTL3 – biochemical, small-molecule microarray, fluorescence 635/667, stem cell growth factor project, primary screen (AID 1064).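 Further: measures binding of the biotinylated anti-FSTL3 antibody to printed compounds.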 To be noted: higher = more signal.
Assay [2] is described as follows: binders from COS7 lysate, DM2A8 probe, primary screen, torsin A project, cell lysate, small-molecule microarray, fluorescence 635/667 (AID 1065). To be noted: higher = more signal, COS7 lysate expressing mutant human TOR1A.
Assay [3] is described as follows: small molecules captured by biotinylated probe aFGF2 – biochemical, small-molecule microarray, fluorescence 635/667, stem cell growth factor project, primary screen (AID 1067).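 Further: measures binding of biotinylated aFGF2 protein to printed compounds on slides; z-score merges feature fluorescence and signal-to-noise across triplicate slides.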 To be noted: higher = more signal.
The nature of assay [4]: small molecules captured by biotinylated probe aFGF10 – biochemical, small-molecule microarray, fluorescence 635/667, stem cell growth factor project, primary screen (AID 1071).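 Further: score merges 667 nm spot intensity and signal to noise from triplicate slides.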 The conditions noted are these: higher = more signal.
Assay [5] concerns the target Neurogenic locus notch homolog protein 2 (Homo sapiens) (UniProt Q04721). The experiment in a line: small molecules binding Notch2 protein – biochemical, small-molecule microarray, 635 nm fluorescence, stem cell growth factors, primary screen (AID 1073). To be noted: higher = more signal.
The target in assay [6] is Pro-neuregulin-1, membrane-bound isoform (Homo sapiens) (UniProt Q02297). The experiment in a line: small molecules binding neuregulin-1 protein – biochemical, small-molecule microarray, fluorescence 635/667, psychiatric disease protein project, primary screen (AID 1075).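 Further: score combines 667 nm spot fluorescence with signal to noise.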 To be noted: NRG1 binding, 635 nm fluorescence, higher = more signal.
Pro-neuregulin-1, membrane-bound isoform (Homo sapiens), sequence (Q02297 whole entry, looked up, the tested form may be a part, canonical isoform): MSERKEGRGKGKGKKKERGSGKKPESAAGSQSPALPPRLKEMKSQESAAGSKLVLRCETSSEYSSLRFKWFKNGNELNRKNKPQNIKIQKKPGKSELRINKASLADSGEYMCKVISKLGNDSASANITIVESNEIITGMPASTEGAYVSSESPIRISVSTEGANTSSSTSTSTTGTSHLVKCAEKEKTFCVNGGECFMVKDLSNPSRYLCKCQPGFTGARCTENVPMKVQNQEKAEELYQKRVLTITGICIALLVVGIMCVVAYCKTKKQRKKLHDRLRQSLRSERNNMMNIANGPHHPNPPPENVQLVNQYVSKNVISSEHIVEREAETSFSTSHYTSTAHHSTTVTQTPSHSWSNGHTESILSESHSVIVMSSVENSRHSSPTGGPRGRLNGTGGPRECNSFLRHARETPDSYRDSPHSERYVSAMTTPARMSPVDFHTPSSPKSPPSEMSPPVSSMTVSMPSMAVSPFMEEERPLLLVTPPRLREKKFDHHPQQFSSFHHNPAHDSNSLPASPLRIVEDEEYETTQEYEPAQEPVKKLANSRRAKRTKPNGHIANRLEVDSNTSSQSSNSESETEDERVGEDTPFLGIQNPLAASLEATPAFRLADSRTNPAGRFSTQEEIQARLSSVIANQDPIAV
Assay [7] deals with Neuregulin-1 EGF-like domain. The assay is described as follows: small molecules binding NRG1 EGF domain – biochemical, small-molecule microarray, 635 nm fluorescence, primary screen (AID 1081).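 Further: binding of the protein to compounds printed on small-molecule microarray slides.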 To be noted: higher = more signal.
Assay [8] is described as follows: FRG1 expression reporter modulators in myotubes – cell-based, C2C12 myotubes, firefly/Renilla luciferase, luminescence, FRG1 inhibition for FSHD, primary screen (AID 1084). To be noted: FRG1 promoter luciferase, higher = more signal, called active from +8 up or from −8 down.
The nature of assay [9]: small molecules captured by biotinylated probe aFST – biochemical, small-molecule microarray, fluorescence 635/667, stem cell growth factor project, primary screen (AID 1086).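 Further: score merges 667 nm fluorescence with signal-to-noise of each printed compound spot.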 The conditions noted are these: higher = more signal.
A short description of assay [10]: binders of probe aHhip on microarray, primary screen, stem cell growth factor project, biochemical, small-molecule microarray, fluorescence 635/667 (AID 1087).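 Further: score merges spot fluorescence at 667nm with spot signal to noise ratio.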 The conditions noted are these: higher = more signal.
In assay [11] the test system is PRMT1 (protein arginine N-methyltransferase 1). The experiment in a line: small molecules binding arginine methyltransferase PRMT1 – biochemical, small-molecule microarray, 635 nm fluorescence, primary screen (AID 1088).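 Further: binding of Prmt1 protein to compounds spotted on small-molecule microarray slides.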 The conditions noted are these: higher = more signal.
Assay [12] is described as follows: growth effects on S. cerevisiae YJM789 – YJM789 clinical isolate, OD600, 24 h, basal, primary screen (AID 1089).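 Further: growth of clinical yeast isolate S. cerevisiae YJM 789 seeded 1000 cells per well; test concentration not given here.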 The conditions noted are these: higher = more signal, called active from +8 up or from −8 down.
Assay [13] in a line: S. pombe growth modifiers, basal conditions – strain 972, OD600, 24 h, no modulator, primary screen (AID 1090).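 Further: basal condition with compound alone and no growth modifier present; test concentration not given here.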 To be noted: S. pombe 972 growth, higher = more signal, called active from +8 up or from −8 down.
Assay [14] can be described thus: budding yeast growth modifiers under rapamycin – strain BY4716, OD600, 96 h, primary screen (AID 1091). Further: test concentration not given here. To be noted: S. cerevisiae BY4716 + rapamycin, higher = more signal, called active from +8 up or from −8 down.
Assay [15] has as its target Torsin-1A-interacting protein 2 (Homo sapiens) (UniProt Q8NFQ8). The assay is described as follows: small molecules binding lysate-expressed LULL1 – cell lysate, human LULL1 lysate, 635/667 nm fluorescence, primary screen (AID 1092).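 Further: score merges per-feature 667 nm fluorescence with signal-to-noise.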 To be noted: small-molecule microarray, hLULL1 lysate binding, 635 nm fluorescence; higher = more signal.
Assay [16] can be described thus: optical density change of DRC41 E. coli – strain DRC41, OD650, 24 h, E. coli filamentation project, primary screen (AID 1093).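 Further: MC1000 strain lacking acrAB efflux and sulA so SOS filamentation is blocked; test concentration not given here.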 To be noted: E. coli DRC41 growth, higher = more signal, called active from +8 up or from −8 down.
A short description of assay [17]: probe aLefty2 binding to arrayed compounds – biochemical, biotinylated probe, 635/667 nm fluorescence, primary screen (AID 1094).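 Further: score merges spot fluorescence near 667 nm with spot signal-to-noise ratio.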 The conditions noted are these: small-molecule microarray, higher = more signal.
Assay [18] concerns Noggin (protein binding on small-molecule microarray). The assay is described as follows: small molecules binding Noggin protein – biochemical, 635/667 nm fluorescence, primary screen (AID 1095).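 Further: score merges 667 nm feature fluorescence with signal to noise over triplicate slides.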 To be noted: 635 nm fluorescence, higher = more signal.
The target in assay [19] is Neurogenic locus notch homolog protein 3 (Homo sapiens) (UniProt Q9UM47). The assay is described as follows: small molecules binding NOTCH3 protein – biochemical, 635/667 nm fluorescence, primary screen (AID 1096). The conditions noted are these: small-molecule microarray, 635 nm fluorescence, higher = more signal.
Neurogenic locus notch homolog protein 3 (Homo sapiens), sequence (Q9UM47 whole entry, looked up): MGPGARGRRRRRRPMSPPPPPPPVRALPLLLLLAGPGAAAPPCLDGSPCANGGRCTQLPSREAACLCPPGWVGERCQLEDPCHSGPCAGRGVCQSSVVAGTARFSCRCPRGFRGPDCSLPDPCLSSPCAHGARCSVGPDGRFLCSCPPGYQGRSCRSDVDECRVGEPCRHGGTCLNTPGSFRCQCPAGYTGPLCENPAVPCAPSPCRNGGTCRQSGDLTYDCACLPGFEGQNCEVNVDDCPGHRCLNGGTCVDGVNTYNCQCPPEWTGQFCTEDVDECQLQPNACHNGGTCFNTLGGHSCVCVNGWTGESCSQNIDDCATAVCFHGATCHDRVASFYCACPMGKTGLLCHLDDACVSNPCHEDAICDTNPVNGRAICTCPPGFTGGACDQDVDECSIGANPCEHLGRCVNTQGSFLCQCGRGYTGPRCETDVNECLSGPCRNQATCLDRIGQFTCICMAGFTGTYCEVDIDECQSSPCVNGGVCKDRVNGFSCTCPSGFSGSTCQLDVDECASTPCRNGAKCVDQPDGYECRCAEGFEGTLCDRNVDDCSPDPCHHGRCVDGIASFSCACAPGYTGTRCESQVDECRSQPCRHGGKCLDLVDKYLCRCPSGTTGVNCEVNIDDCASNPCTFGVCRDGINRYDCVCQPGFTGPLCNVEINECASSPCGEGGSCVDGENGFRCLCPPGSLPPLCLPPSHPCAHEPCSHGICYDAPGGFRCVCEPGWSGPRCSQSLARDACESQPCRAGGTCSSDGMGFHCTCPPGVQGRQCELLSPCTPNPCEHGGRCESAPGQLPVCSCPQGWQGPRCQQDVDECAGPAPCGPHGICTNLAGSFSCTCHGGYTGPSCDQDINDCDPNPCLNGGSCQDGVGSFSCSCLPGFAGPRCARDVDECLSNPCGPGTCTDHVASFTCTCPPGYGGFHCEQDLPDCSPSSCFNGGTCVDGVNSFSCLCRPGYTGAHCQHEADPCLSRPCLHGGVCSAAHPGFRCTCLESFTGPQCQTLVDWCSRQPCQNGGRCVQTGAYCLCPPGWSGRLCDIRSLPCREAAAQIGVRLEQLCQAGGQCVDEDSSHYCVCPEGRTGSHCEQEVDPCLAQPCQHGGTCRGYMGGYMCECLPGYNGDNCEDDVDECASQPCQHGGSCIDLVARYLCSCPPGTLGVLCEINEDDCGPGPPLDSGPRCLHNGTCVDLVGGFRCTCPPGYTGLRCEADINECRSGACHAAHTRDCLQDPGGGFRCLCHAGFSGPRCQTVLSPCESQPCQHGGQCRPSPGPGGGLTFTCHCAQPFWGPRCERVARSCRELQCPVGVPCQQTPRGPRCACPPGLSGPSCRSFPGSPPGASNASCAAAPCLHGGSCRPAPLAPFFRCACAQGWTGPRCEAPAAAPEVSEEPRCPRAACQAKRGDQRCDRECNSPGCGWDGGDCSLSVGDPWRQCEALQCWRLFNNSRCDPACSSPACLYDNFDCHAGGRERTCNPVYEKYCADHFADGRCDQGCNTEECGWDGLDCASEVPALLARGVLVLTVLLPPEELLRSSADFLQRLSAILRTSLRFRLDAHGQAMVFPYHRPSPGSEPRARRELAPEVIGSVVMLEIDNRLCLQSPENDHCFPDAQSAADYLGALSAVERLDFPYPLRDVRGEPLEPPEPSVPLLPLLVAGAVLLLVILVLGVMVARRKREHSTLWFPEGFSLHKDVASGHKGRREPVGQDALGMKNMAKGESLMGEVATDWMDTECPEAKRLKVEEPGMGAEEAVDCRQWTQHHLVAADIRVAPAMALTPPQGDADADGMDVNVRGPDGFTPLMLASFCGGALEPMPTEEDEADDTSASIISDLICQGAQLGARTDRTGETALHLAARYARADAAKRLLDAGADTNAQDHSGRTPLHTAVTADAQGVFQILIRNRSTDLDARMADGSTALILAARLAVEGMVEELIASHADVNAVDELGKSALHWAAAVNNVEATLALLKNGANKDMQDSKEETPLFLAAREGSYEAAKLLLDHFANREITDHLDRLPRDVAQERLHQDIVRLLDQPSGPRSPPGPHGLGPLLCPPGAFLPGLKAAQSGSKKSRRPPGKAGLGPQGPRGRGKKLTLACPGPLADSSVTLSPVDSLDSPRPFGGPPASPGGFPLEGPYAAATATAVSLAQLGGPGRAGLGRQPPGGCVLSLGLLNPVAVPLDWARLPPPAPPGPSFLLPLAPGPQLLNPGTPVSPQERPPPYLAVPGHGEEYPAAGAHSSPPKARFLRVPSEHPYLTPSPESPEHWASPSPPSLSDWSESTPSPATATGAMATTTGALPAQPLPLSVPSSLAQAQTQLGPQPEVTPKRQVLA
Assay [20] is described as follows: probe aEGFR binding to arrayed compounds – biochemical, biotinylated probe, 635/667 nm fluorescence, primary screen (AID 1097).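 Further: probe is a biotinylated anti-EGFR antibody binding compounds printed on slides; score combines fluorescence near 667 nm and signal to noise of each spot.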 The conditions noted are these: small-molecule microarray, higher = more signal.

“And” between values parts separate entries of the source, which are not always exact repeats. Identical values can stand only once. The source made the active and inactive calls.

Torsin-1A-interacting protein 2 (Homo sapiens), sequence (Q8NFQ8 whole entry, looked up): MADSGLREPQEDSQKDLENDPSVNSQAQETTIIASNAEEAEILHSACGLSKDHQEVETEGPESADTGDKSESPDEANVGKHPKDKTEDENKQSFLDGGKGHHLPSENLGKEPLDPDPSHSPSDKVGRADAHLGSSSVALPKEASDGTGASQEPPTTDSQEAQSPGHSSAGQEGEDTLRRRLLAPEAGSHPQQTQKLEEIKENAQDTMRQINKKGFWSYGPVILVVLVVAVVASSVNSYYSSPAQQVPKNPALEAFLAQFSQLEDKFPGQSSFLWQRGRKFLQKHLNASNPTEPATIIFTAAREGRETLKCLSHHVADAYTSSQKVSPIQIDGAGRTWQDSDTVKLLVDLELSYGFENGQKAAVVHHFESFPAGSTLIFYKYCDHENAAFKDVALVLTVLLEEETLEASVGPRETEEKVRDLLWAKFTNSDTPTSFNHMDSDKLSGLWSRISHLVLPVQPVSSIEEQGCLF

Consider `COC(=O)C1=C(C)N(Cc2ccccc2)[C@]23O[C@](C(=O)OC)(C(=O)N2[C@@H]1c1ccccc1)[C@H]1C(=O)N(c2ccccc2)C(=O)[C@H]13`, for which the composite z-score in assay [1] was -0.387 and -0.343; in [2], 0.446 and 0.277; in [3], -0.0747 and 0.41; in assay [4] it was -0.116 and 0.883; in assay [5], 1.18 and 0.445; in [6], 0.288 and 0.212. For the same compound, the composite z-score was 1.07 and 1.09 in assay [7]; 0.0931 and 0.64 in assay [9]; 0.192 and -0.0672 in assay [10]; 0.343 and -0.0383 in [11]; 1.14 and 0.69 in assay [15]; -0.0812 and -0.0245 in [17]. Besides, the composite z-score in assay [18] is 0.468 and 0.611; in assay [19], 0.649 and 1.11; in assay [20], 0.253 and 0.0534. Besides, the z-score in assay [8] is -0.507 (inactive) and -0.154 (inactive); in [12], 0.434 (inactive) and 0.397 (inactive); in assay [13] it was -0.261 (inactive) and -0.858 (inactive); in assay [14], -0.558 (inactive) and 0.264 (inactive); in assay [16], 0.102 (inactive) and 0.185 (inactive).
Regarding `O=C1NC(=O)C2C1C=CC(C(O)c1ccc([N+](=O)[O-])cc1)N2Nc1ccc(Cl)cc1Cl` (stereo not given), the composite z-score in assay [1] is 0.396 and 1.04; in assay [2] it was 0.0888 and 1.29; in assay [3], -0.0044 and 0.115; in assay [4], 0.694 and 0.322; in [5], 1.13 and 0.991; in assay [6], 1.18 and 1.78. Besides, the composite z-score in assay [7] was 0.939 and 1.21; in assay [9] it was 0.848 and 1.54; in [10] it was -0.226 and -0.236; in assay [11], 0.551 and 0.395; in [15], 3.3 and 3.03; in [17], 0.127 and 0.386. In addition, the composite z-score in assay [18] was -0.142 and -0.311; in assay [19], 0.843 and 0.588; in assay [20] it was 0.0661 and -0.102. Moreover, the z-score in assay [8] is 0.0748 (inactive) and -0.358 (inactive); in assay [12], -1.44 (inactive) and -1.78 (inactive); in [13], -1.46 (inactive) and -1.07 (inactive); in assay [14], -0.923 (inactive) and -0.888 (inactive); in [16] it was 0.33 (inactive) and 0.728 (inactive).
As to `CO[C@@H]1COC(=O)CC=C[C@H](C)[C@@H](NS(=O)(=O)c2ccc(C)cc2)COC(=O)CC=C[C@@H]1C`, the composite z-score in assay [1] was -0.226 and -0.425; in assay [2] it was 0.711 and 1.44; in [3] it was -0.234 and -0.127; in [4] it was 0.433 and -0.153; in assay [5] it was 0.671 and -0.333; in assay [6], 0.0292 and -0.476. For the same compound, the composite z-score in assay [7] is 0.628 and 0.956; in assay [9], 0.0151 and 0.106; in assay [10], 0.113 and -0.0391; in assay [11], 1.16 and 1.54; in assay [15], 0.633 and -0.853; in assay [17], -0.0785 and -0.186. For the same compound, the composite z-score in assay [18] is 1.27 and 1.31; in assay [19], 0.634 and 0.525; in [20], -0.115 and 0.0097. For the same compound, the z-score in assay [8] was 0.994 (inactive) and 0.445 (inactive); in assay [12], 0.403 (inactive) and -0.552 (inactive); in assay [13], -0.733 (inactive) and -0.194 (inactive); in assay [14], 0.62 (inactive) and -1.52 (inactive); in assay [16], 0.56 (inactive) and 0.132 (inactive).
Consider `C=CCN(CCCCC)C(=O)C1N(C(C)(C)CO)C(=O)C2C(C(=O)O)C3C=CC21O3` (stereo not given), for which the composite z-score in [1] was 0.215 and 0.754; in assay [2], -0.806 and -0.866; in [3], -0.223 and -0.193; in assay [4] it was -1.26 and -2.17; in [5] it was -1.64 and -2.02; in assay [6], -0.729 and 1.18. The composite z-score in assay [7] is -0.369 and -0.726; in assay [9], -2.01 and -0.558; in assay [10], -0.261 and 0.0274; in assay [11], -1.11 and -1.37; in assay [15], -1.82 and -1.59; in assay [17] it was -0.202 and -0.159. The composite z-score in assay [18] was -2.03 and -1.91; in [19], -1.09 and -0.779; in assay [20], -0.258 and -0.301. In addition, the z-score in [8] was 0.521 (inactive) and 1.02 (inactive); in assay [12], -0.447 (inactive) and -1.11 (inactive); in assay [13], -0.342 (inactive) and -0.0005 (inactive); in [14], -0.402 (inactive) and -0.177 (inactive); in [16] it was -0.373 (inactive) and -0.262 (inactive).
In the case of `CCOC(=O)C[C@H]1[C@H](OC(=O)c2ccccc2-c2ccccc2)[C@@H](NC(=O)c2ccccc2)c2cc(OCCCO)ccc2N1C(=O)c1ccc2ccccc2n1`, the composite z-score in assay [1] is -0.0767 and -0.127; in [2] it was 0.455 and 0.0871; in [3] it was 0.0047 and -0.094; in assay [4], 0.507 and 0.191; in [5], 0.708 and 0.964; in assay [6] it was -0.106 and 0.749. Moreover, the composite z-score is 0.738 and 0.565 in assay [7]; 0.214 and 0.306 in [9]; 0.347 and -0.0994 in assay [10]; -0.0222 and 1.19 in assay [11]; 0.549 and 1.01 in assay [15]; -0.0437 and 0.0212 in assay [17]. In addition, the composite z-score in [18] is 0.357 and 0.843; in assay [19] it was 0.481 and 0.737; in assay [20] it was 0.0323 and -0.0815. For the same compound, the z-score in assay [8] was -0.129 (inactive) and -0.113 (inactive); in [12], -0.0469 (inactive) and -0.78 (inactive); in assay [13], -0.19 (inactive) and 0.209 (inactive); in assay [14], -0.0952 (inactive) and 0.0526 (inactive); in [16] it was 1.02 (inactive) and -0.728 (inactive).
Regarding `COC(=O)C1=C(C)N(Cc2ccccc2)C2=C3C(=O)N(C)C(=O)[C@@H]3[C@@](O)(C(=O)OC)C(=O)N2[C@@H]1c1ccccc1`, the composite z-score in assay [1] was -0.0472 and -0.448; in [2], 0.131 and 0.375; in [3] it was -0.0301 and -0.0158; in [4] it was 0.721 and 0.128; in [5] it was 0.356 and 0.415; in assay [6], -0.239 and -0.0154. Also, the composite z-score was -0.322 and -0.0698 in assay [7]; 0.224 and -0.114 in [9]; 0.251 and -0.0645 in assay [10]; 0.471 and 0.0202 in assay [11]; 0.0055 and 0.222 in [15]; 0.0494 and -0.184 in assay [17]. In addition, the composite z-score in assay [18] is 0.34 and 0.538; in assay [19] it was 0.182 and 0.361; in [20] it was -0.138 and 0.131. In addition, the z-score in assay [8] was 0.121 (inactive) and -0.811 (inactive); in [12], 0.0264 (inactive) and -1.64 (inactive); in assay [13] it was -0.774 (inactive) and -1.87 (inactive); in [14], -0.807 (inactive) and -0.913 (inactive); in assay [16] it was 0.858 (inactive) and -0.0481 (inactive).
